Records with an inconclusive call do not appear. Calls of active or inactive are those of the source. Rule for the calls, unless noted: active = hit-call score of the fitted dose curve at least 0.9, where 1 is the maximum; inconclusive = response in the unintended direction; inactive = score below 0.9.
What was measured:
[1] = IUF_NPC1_cytotoxicity_72hr: Cytotoxicity Assessment at 72 hours in the Leibniz Research Institute for Environmental Medicine (IUF) Neural Progenitor Cell Proliferation Assay (NPC1) (AID 2284332);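 note: rising LDH signal means more cytotoxicity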
Outline: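 Single human fetal cortex neural progenitor spheres (GW 16-19, 0.25-0.35 mm) in EGF/FGF proliferation medium were exposed to compound for 72 h at 37C without renewal. Medium LDH release was read as resorufin fluorescence and fitted as gain-of-signal.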

[2] = VALA_TUBIPS_Antagonist_CellCount: Viability Assessment in the VALA Sciences human iPS-derived Endothelial Tubule Formation (TUBIPS) Antagonism Assay (AID 2284335)
Experimental: VALA_TUBIPS_Agonist is a cell-based, multiplexed assay that uses human iPS-derived endothelial cells (iPSC). Measurements were taken 72 hours after chemical dosing in a 96-well plate.VALA_TUBIPS_Antagonist_CellCount is the one of two assay components measured from the VALA_TUBIPS_Antagonist assay. It is designed to make measurements of viability, a form of viability reporter, as detected with fluorescence intensity signals by HCS Fluorescent Imaging technology. Data from the assay component VALA_TUBIPS_Antagonist_CellCount was analyzed at the endpoint, VALA_TUBIPS_Antagonist_CellCount, in the positive analysis fitting direction relative to DMSO as the negative control and baseline of activity. Using a type of viability reporter, loss-of-signal activity can be used to understand viability. To generalize the intended target to other relatable targets, this assay endpoint is annotated to the cell cycle intended target family, where the subfamily is cell count.
This HUVEC-HDF assay was designed to detect chemical suppression of tubulogenesis, i.e. antagonism. To measure tubulogenesis antagonism, HUVEC cells were co-cultured with HDF cells at a 1:3 ratio for 3-days in 10 ng/ml VEGF (i.e., favorable conditions with growth factors), then changed to assay medium containing 10 ng/ml VEGF and ToxCast compounds for an additional 3-day period. […]

[3] = VALA_MIGHUV1_ScratchOnly_WoundArea: VALA Sciences human Umbilical Vein Endothelial Cell Migration (MIGHUV) Assay, Area of Scratch Wound Inhibited Recovery (AID 2284336)
Outline: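 HUVEC monolayers (9000 cells/well) were scratched after 24 h, dosed within 30 min (six concentrations, triplicate, 0.1% DMSO), allowed 24 h recovery, then fixed. Hoechst-stained nuclei in the wound imaged; cytochalasin D as reference.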

[4] = VALA_TUBIPS_Agonist_CellCount: Viability Assessment in the VALA Sciences human iPS-derived Endothelial Tubule Formation (TUBIPS) Agonism Assay (AID 2284338)
[5] = system: SRY-box transcription factor 17 (SOX17) Protein Expression, Deisenroth Lab, SOX17 (gene 64321); experiment: CCTE_Deisenroth_DEVTOX-GLR_legacy_Sox17: (Legacy) CCTE's DevTox GLR-Endo Assay Evaluation of SRY-box transcription factor 17 (SOX17) Protein Expression, Deisenroth Lab (AID 2284341; active = hit-call score of the fitted dose curve at least 0.9, where 1 is the maximum; inactive = score below 0.9); conditions: actives raise or lower the signal
Outline: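 Percent SOX17-positive cells, scored by high-content imaging as mean intensity exceeding pluripotent-control median by 5x BMAD, divided by cell count. Human RUES2-GLR endoderm differentiation, 48 h, two exposures 24 h apart, 1 nM–200 uM; DMSO-referenced bidirectional fitting.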

SERPINA7 (gene 6906) = experiment: CCTE_GLTED_hTBG: CCTE's human Thyroxine-binding Globulin (TBG) Inhibition Assay, Great Lakes Toxicology and Ecology Division (GLTED) Lab (AID 2284343);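 note: active chemicals lower fluorescence versus DMSO baseline by displacing probe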
Outline: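 Cell-free binding assay in which human TBG is incubated with test chemical for 2 hours and displacement of the fluorescent probe ANSA is read at 380 nm excitation/475 nm emission. Activity is fitted against DMSO as the negative control.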

[6] = system: SRY-box transcription factor 2 (SOX2) Protein Expression, Deisenroth Lab, SOX2 (gene 6657); experiment: CCTE_Deisenroth_DEVTOX-GLR_legacy_Sox2: (Legacy) CCTE's DevTox GLR-Endo Assay Evaluation of SRY-box transcription factor 2 (SOX2) Protein Expression, Deisenroth Lab (AID 2284346; active = hit-call score of the fitted dose curve at least 0.9, where 1 is the maximum; inactive = score below 0.9)
Outline: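 RUES2-GLR human pluripotent cells seeded 24 h, then differentiated 48 h in defined media with two chemical doses 24 h apart (10-point, 1 nM–200 uM). Fixed, nuclear-stained, imaged; % Sox2+ cells (>5x BMAD over endoderm control median), DMSO-subtracted, fitted upward.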

[7] = CCTE_Deisenroth_H295R-HTRF_384WELL_ESTRADIOL: CCTE's H295R-HTRF Assay Evaluation of Estradiol Concentration, Deisenroth Lab (AID 2284361; active = hit-call score of the fitted dose curve at least 0.9, where 1 is the maximum; inactive = score below 0.9); conditions: actives raise or lower the signal
Outline: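 H295R cells exposed 48 h to chemicals at 0.001 - 100 uM final (nine points, triplicate); estradiol in conditioned medium measured by HTRF immunoassay, fitted bidirectionally versus DMSO. Viability by CellTiter-Glo on same plates.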

[8] = CCTE_Deisenroth_H295R-HTRF_384WELL_TESTOSTERONE: CCTE's H295R-HTRF Assay Evaluation of Testosterone Concentration, Deisenroth Lab (AID 2284373; active = hit-call score of the fitted dose curve at least 0.9, where 1 is the maximum; inactive = score below 0.9); conditions: actives raise or lower the signal
Outline: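 Secreted testosterone was quantified by HTRF immunoassay of medium from human adrenocortical H295R cells after 48 h chemical exposure at 0.001–100 uM final. Gain or loss was fitted against DMSO. ATP-based viability was read on matched wells, five experimental replicates.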

[9] = CCTE_Deisenroth_H295R-HTRF_384WELL_CTOX: Cytotoxicity Assessment in CCTE's H295R-HTRF Assay, Deisenroth Lab (AID 2284380)
Outline: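 H295R adrenocortical carcinoma cells plated 24 h, then exposed 48 h to nine-point series 0.001–100 uM final, triplicate, n=5. ATP measured by CellTiter-Glo 2.0 luminescence on same plates after medium collection; loss versus DMSO.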

[10] = system: SRY-box transcription factor 2 (SOX2) Protein Expression, Deisenroth Lab, SOX2 (gene 6657); experiment: CCTE_Deisenroth_DEVTOX-GLR_Endo_SOX2: CCTE's DevTox GLR-Endo Assay Evaluation of SRY-box transcription factor 2 (SOX2) Protein Expression, Deisenroth Lab (AID 2284412)
Outline: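 RUES2-GLR human pluripotent cells were seeded 24 h, then differentiated 48 h with two chemical exposures 24 h apart. Cells were fixed, nuclei stained and imaged by high-content microscopy. Endpoint is %SOX2+ cells over cell count, minus 0.2% DMSO control; 10-point series 1 nM–200 uM.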

[11] = system: SRY-box transcription factor 17 (SOX17) Protein Expression, Deisenroth Lab, SOX17 (gene 64321); experiment: CCTE_Deisenroth_DEVTOX-GLR_Endo_SOX17: CCTE's DevTox GLR-Endo Assay Evaluation of SRY-box transcription factor 17 (SOX17) Protein Expression, Deisenroth Lab (AID 2284413; active = hit-call score of the fitted dose curve at least 0.9, where 1 is the maximum; inactive = score below 0.9)
Outline: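 Endpoint: % change in SOX17+ fraction (SOX17+ cells / cell count) vs 0.2% DMSO solvent control. RUES2-GLR reporter cells, 48 h endoderm differentiation, two doses at 24 h intervals, high-content fluorescence imaging, 5 fields/well.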

[12] = system: Brachyury (BRA) Protein Expression, TBXT (gene 6862); experiment: CCTE_Deisenroth_DEVTOX-GLR_Endo_BRA: CCTE's DevTox GLR-Endo Assay Evaluation of Brachyury (BRA) Protein Expression, Deisenroth Lab (AID 2284417; active = hit-call score of the fitted dose curve at least 0.9, where 1 is the maximum; inactive = score below 0.9)
Outline: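 Endpoint is the fraction of BRA reporter-positive cells over total nuclei, corrected by subtracting the 0.2% DMSO value. Chemicals (1 nM - 200 uM, 10 points) were dosed twice during 48 h differentiation of RUES2-GLR cells, read by imaging.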

[13] = CCTE_Deisenroth_DEVTOX-GLR_Endo_CellCount: Viability Assessment in CCTE's DevTox GLR-Endo Assay, Deisenroth Lab (AID 2284420; active = hit-call score of the fitted dose curve at least 0.9, where 1 is the maximum; inactive = score below 0.9)
Outline: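 Human pluripotent RUES2-GLR line; 24 h pre-seed; 48 h endoderm-directed differentiation; 2 doses, q24h; 10 conc., 1 nM - 200 uM; fix + nuclear dye; 5 fields/well imaged; readout = nuclei count, % change vs 0.2% DMSO; n=4.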

[14] = system: SRY-box transcription factor 17 (SOX17) Protein Expression, Deisenroth Lab, SOX17 (gene 64321); experiment: CCTE_Deisenroth_DEVTOX-GLR_Pluri_SOX17: CCTE's DevTox GLR-Pluri Assay Evaluation of SRY-box transcription factor 17 (SOX17) Protein Expression, Deisenroth Lab (AID 2284427)
Outline: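 Human RUES2-GLR pluripotent line; 24 h seeding, 48 h defined-media differentiation, 2 doses q24h, 10 conc 1 nM - 200 uM. Fix, nuclear stain, image 5 fields/well. Endpoint = %SOX17+ minus 0.2% DMSO; n=4.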

[15] = system: SRY-box transcription factor 2 (SOX2) Protein Expression, Deisenroth Lab, SOX2 (gene 6657); experiment: CCTE_Deisenroth_DEVTOX-GLR_Pluri_SOX2: CCTE's DevTox GLR-Pluri Assay Evaluation of SRY-box transcription factor 2 (SOX2) Protein Expression, Deisenroth Lab (AID 2284428; active = hit-call score of the fitted dose curve at least 0.9, where 1 is the maximum; inactive = score below 0.9)
Outline: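 Steps: seed RUES2-GLR cells for 24 h; start 48 h differentiation in defined media; dose test chemicals at 0 and 24 h (1 nM–200 uM); fix, stain nuclei, image; compute SOX2+ percentage against 0.2% DMSO wells.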

[16] = CCTE_Mundy_HCI_iCellGluta_NOG_NeuronCount: CCTE's Neurite Outgrowth Assay in iCellGluta cells for Neuron Count, Mundy Lab (AID 2284340);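 note: cells fixed about 48 h after compound addition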
Outline: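 Neuron count read by automated high-content imaging of Hoechst 33342 and betaIII-tubulin/Alexa Fluor-488 labelling in human iPSC glutamatergic neurons. Activity fitted relative to DMSO.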

[17] = CCTE_Mundy_HCI_iCellGluta_NOG_NeuriteCount: CCTE's Neurite Outgrowth Assay in iCellGluta cells for Neurite Count, Mundy Lab (AID 2284342);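 note: chemical exposure about 48 hours starting 2 hours after plating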
Experimental: CCTE_Mundy_HCI_iCellGluta_NOG is a multiplexed, cell-based-readout assay that uses iCell GlutaNeurons from FUJIFILM Cellular Dynamics, Inc. (FCDI), human glutamatergic enriched neurons derived from induced pluripotent stem (iPS) cells, with measurements taken at 50.33 hours after chemical dosing in a microplate: 96-well plate.CCTE_Mundy_HCI_iCellGluta_NOG_NeuriteCount is one of four components of the CCTE_Mundy_HCI_iCellGluta_NOG assay. It measures neurite outgrowth related to number of neurites using High Content Imaging of fluorescently labelled markers.Data from the assay component CCTE_Mundy_HCI_iCellGluta_NOG_NeuriteCount was analyzed at the endpoint CCTE_Mundy_HCI_iCellGluta_NOG_NeuriteCount in the positive analysis fitting direction relative to DMSO as the negative control and baseline of activity. Using a type of morphology reporter, loss-of-signal activity can be used to understand developmental effects.
Exposure starts 2 hours post-plating by adding 10 ul of the working solution to 90 ul of media in the wells for a 1/10 dilution. Forty-eight hours after chemical treatment cells are fixed by direct addition of 100 ul of warm (37C) Dulbecco's phosphate buffered saline (DPBS) fixative solution containing 8% paraformaldehyde, 8% sucrose, and 0.1% of 3 mg/ml Hoechst 33342 into each well. Primary antibodies are prepared by dilution in Immunocytochemical Staining Buffer (ISB), 10X Dulbecco's PBS, 0.1% Saponin, 5% Bovine Serum Albumin, 0.5% NaN3 (Sodium Azide) and betaIII-tubulin (rabbit anti-betaIII-tubulin, 1:800) followed by Alexa Fluor-488 secondary (1:500) to label neuronal cell bodies and neurites. A Cellomics ArrayScan VTi HCS Reader is used for automated image acquisition and analysis of neurite outgrowth.

[18] = VALA_TUBHUV_Agonist_TubuleLength: VALA Sciences human Umbilical Vein Endothelial Tubule Formation (TUBHUV) Agonism Assay (AID 2284337)
Outline: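 HUVEC co-cultured with fibroblasts (1:3) 3 days in 10 ng/ml VEGF, then 3 days with compound plus VEGF; 0.1 % DMSO neutral control. Fixed, nuclear and CD31 stained; tubule length by fluorescence imaging.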

[19] = CCTE_Padilla_ZF_Score.General: CCTE's 144 Hour Post-fertilization zebrafish Assay Score for General Malformation, Padilla Lab (AID 2284411; active = hit-call score of the fitted dose curve at least 0.9, where 1 is the maximum; inactive = score below 0.9)
Outline: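 Wild-type zebrafish embryos were plated singly at 6-8 hpf in 10% Hanks' and exposed in sealed wells at 26C until rinsed on 5 dpf. At 6 dpf two blinded assessors scored mortality, hatching and malformations by stereomicroscopy; gain-of-signal versus DMSO.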

SMILES: CC(C)(c1ccc(O)cc1)c1ccc(O)cc1
- outcome [1]: inactive
- outcome [2]: inactive
- outcome [3]: inactive
- outcome [4]: inactive
- AC50 [5]: 51.4 µM (active)
- AC50 (SERPINA7 (gene 6906)): 12.4 µM (active)
- AC50 [6]: 50.7 µM (active)
- AC50 [7]: 37 µM (active)
- AC50 [8]: 0.804 µM (active)
- AC50 [9]: 15 µM (active)
- AC50 [10]: 64.4 µM (active)
- AC50 [11]: 50.8 µM (active)
- AC50 [12]: 83.8 µM (active)
- AC50 [13]: 35.5 µM (active)
- AC50 [14]: 29.3 µM (active)
- AC50 [15]: 38.9 µM (active)

SMILES: OB(O)O
- outcome [5]: inactive
- outcome [6]: inactive
- outcome [11]: inactive
- AC50 [12]: 30.5 µM (active)
- outcome [13]: inactive
- outcome [14]: inactive
- outcome [15]: inactive

SMILES: N#CSCSc1nc2ccccc2s1
- AC50 (SERPINA7 (gene 6906)): 33.2 µM (active)

SMILES: COc1c(Cl)ccc(Cl)c1C(=O)O
- AC50 (SERPINA7 (gene 6906)): 47.7 µM (active)

SMILES: S=C(S)NCCNC(=S)S.[Mn+2].[S-]C([S-])=NCCN=C([S-])[S-].[Zn+2]
- outcome [1]: inactive
- outcome [3]: inactive
- outcome [4]: inactive
- outcome [16]: inactive
- outcome [17]: inactive

SMILES: COC(=O)CSc1cc(N=c2sc(=O)n3n2CCCC3)c(F)cc1Cl
- AC50 (SERPINA7 (gene 6906)): 25.9 µM (active)

SMILES: N[C@@H](Cc1cc(I)c(Oc2ccc(O)c(I)c2)c(I)c1)C(=O)O
- outcome [3]: inactive
- outcome [18]: inactive
- outcome [4]: inactive

SMILES: Cc1nn(C)c(Oc2ccccc2)c1C=NOCc1ccc(C(=O)OC(C)(C)C)cc1
- outcome [1]: inactive
- AC50 [16]: 6.47 µM (active)
- AC50 [17]: 1.39 µM (active)

SMILES: COCCO
- outcome [19]: inactive

SMILES: CCC(C)OC(=O)N1CCCCC1CCO (centres undefined)
- outcome [19]: inactive
